# This is a sample that favours compounds with a hit; in the whole collection about 2.4% have one here.
# D2 ag-1 = agonists of human D2 dopamine receptor. AID 485358. activation, % at 2 µM. actives 0.53% (n = 340,000). P14416. HEK293 T-REx D2 cells, calcium flux agonist mode;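 active means activation over 3 SD above normal in the single-dose calcium agonist read, cut at about 30% in these data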
# Target sequence (P14416 whole entry, looked up): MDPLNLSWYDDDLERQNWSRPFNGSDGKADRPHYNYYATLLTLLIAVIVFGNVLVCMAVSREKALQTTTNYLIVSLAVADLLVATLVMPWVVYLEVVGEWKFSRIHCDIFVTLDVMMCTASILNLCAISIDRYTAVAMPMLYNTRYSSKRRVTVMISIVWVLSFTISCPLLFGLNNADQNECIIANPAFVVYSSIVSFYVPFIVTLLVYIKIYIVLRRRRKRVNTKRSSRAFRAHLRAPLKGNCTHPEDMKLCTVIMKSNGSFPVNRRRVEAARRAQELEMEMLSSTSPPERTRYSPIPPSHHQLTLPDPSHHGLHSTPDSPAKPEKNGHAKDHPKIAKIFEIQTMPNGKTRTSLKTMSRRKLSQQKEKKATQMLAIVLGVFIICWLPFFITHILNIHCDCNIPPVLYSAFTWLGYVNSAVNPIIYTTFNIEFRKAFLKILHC
#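 Agonism is scored from calcium flux in a force-coupled, inducible HEK293 cell line expressing D2, read kinetically for 180 s after compound addition against dopamine controls.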
# D2 antag = antagonists of human D2 dopamine receptor. HEK293 TREx D2 cells, calcium flux, dopamine EC80. P14416. actives 2% (n = 340,000). inhibition, % at 10 µM; in the data active means inhibition above about 30%; inactive means below that, where a call was filed
#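 Overnight-induced (tetracycline, 30 C) HEK293 T-REx cells carrying force-coupled D2 receive a no-wash calcium dye, then compound, then EC80 dopamine at 180 s; signals are read kinetically throughout.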
# D2 PAM-1 = D2 dopamine receptor (human) potentiation. P14416. HEK293 T-REx D2, calcium flux, EC20 dopamine potentiation. potentiation, % at 10 µM. actives 0.34% (n = 340,000);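 active means potentiation over 3 SD above the plate norm, cut at about 30% in these data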
#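 Calcium flux readout, no-wash dye, 1 read/s. Inducible HEK293 Trex D2 line, overnight 30 C. Compound alone 180 s (agonist flags), then EC20 dopamine, another 180 s to score potentiation.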
# D2 PAM-2 = human D2 receptor positive allosteric modulation | P14416 | DiscoveRx D2 beta-arrestin cells, luminescence, 90 min; 100% = 57 uM dopamine signal | potentiation, % (no concentration beside the values) | actives 0.23% (n = 360,000) | AID 624464; in the data active means potentiation above about 50%; inconclusive means mostly about 30% to 49%
#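 PathHunter beta-arrestin assay in DiscoveRx D2 cells. Compounds were added with an EC20 of dopamine (50 nM final) for 90 min at 37 deg C. Luminescence was read 1 h after detection reagent, with 57 uM dopamine as the EC100 control.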
# D2 ag-2 = activates the human D2 dopamine receptor; P14416; DiscoveRx PathHunter D2 beta-arrestin, luminescence, 90 min; 100% = 57 uM dopamine signal; activation, % (no concentration beside the values); actives 0.084% (n = 360,000); AID 624465; in the data active means activation above about 40%; inconclusive means between about 15% and that limit
#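 Agonist mode: compounds alone added to overnight-plated D2 PathHunter cells for 90 min at 37 C, with 57 uM final dopamine (EC100) defining full response. Beta-arrestin recruitment detected by chemiluminescent reagent, read after 1 h at ambient temperature.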
# Hits are given with their value; n = inactive; u = inconclusive; x = not tested or not shown.
SMILES,D2 ag-1,D2 antag,D2 PAM-1,D2 PAM-2,D2 ag-2
O=C(CN1CCN(c2cccc(Cl)n2)CC1)N1CC(O)CO1 (stereo not given),n,n,n,n,n
C=CCn1c(N)c(-c2nc3ccccc3n2C)sc1=S,n,n,30.6,n,n
COc1ccc(/C=C/C(=O)O/N=C(\N)c2ccccc2)cc1OC,n,n,n,52,n
COC(=O)c1c(NC(=O)CN2CCN(c3ccccc3)CC2)c2c(C)cccc2n1C,n,n,n,n,n
N#Cc1cnc(=S)n(-c2cc(C(F)(F)F)cc(C(F)(F)F)c2)c1N,x,x,x,n,n
Cc1ccc(-c2nc(NCc3ccco3)c3ccccc3n2)cc1,n,n,n,n,n
O=C(CCNS(=O)(=O)c1ccc(OC(F)(F)F)cc1)NCCc1c[nH]c2ccccc12,n,40,n,n,n
CC(C)N(Cc1nc(-c2ccccc2)no1)C(=O)c1ccc([N+](=O)[O-])cc1,n,n,n,n,n
Cc1c(NS(=O)(=O)c2ccc(NC(=O)CCC(=O)O)cc2)c(=O)n(-c2ccccc2)n1C,n,30.1,n,n,n
S=C(NCC1CCCO1)N1CCN(c2nc(-c3ccccc3)cs2)CC1 (stereo not given),n,66.6,n,n,n
CCN(CC)C(=O)C1CCCc2c1[nH]c1ccc(Cl)cc21 (stereo not given),n,n,n,n,n
COc1ccc(N2CC(C(=O)N3CCc4ccccc43)CC2=O)cc1 (stereo not given),x,x,x,n,n
CCN(CC)C(=O)c1sc2c(c1C)c(=O)n(CCc1ccccc1)c(=O)n2Cc1cccc(Cl)c1,n,x,n,x,x
COc1ccc(C(=O)NC2CC3CCCC(C2)N3Cc2ccccc2)c(OC)c1 (stereo not given),n,86.4,n,n,n
CCC(=O)Nc1ccc2c(c1)OCCO2,n,n,30.2,n,n
CCOC(=O)CCC(=O)NCc1ccc2c(c1)cc(C)n2C,n,n,n,n,n
CC(C)CN1C(=O)c2ccc(C(=O)NCc3ccccn3)cc2C1=O,n,n,n,n,n
N#CC1(Nc2cccc(Cl)c2)CCCC1,x,x,x,n,n
CCC(Oc1ccccc1)C(=O)NC1C(=O)N2C1SC(C)(C)C2C(=O)O (stereo not given),n,n,n,n,n
CC(C)(C)c1ccc(C(=O)CSc2n[nH]c(=O)[nH]c2=O)cc1,n,31,n,n,n
O=C(NCC1CCCO1)c1ccc(NC(=O)c2cccc(Br)c2)cc1 (stereo not given),x,x,x,94,n
CCc1ccc(CNC(=O)c2ccc(CS(=O)(=O)Cc3cccc(C)c3)o2)cc1,n,x,x,x,x
Cn1nccc1C(=O)N1CCc2ccccc21,n,35.8,n,n,n
CCOC(=O)c1sc(NC(=S)NC(=O)c2ccco2)nc1C,n,n,n,n,n
COc1cc(C(=O)NCCc2ccc(F)cc2)ccc1OCC(=O)N1CCOCC1,n,n,n,n,n
SMILES,D2 ag-1,D2 antag,D2 PAM-1,D2 PAM-2,D2 ag-2
CCCNC(=S)N1CCC(C(=O)c2ccc(F)cc2)CC1,n,n,35,n,n
CSc1nc(NCc2ccco2)c2ccccc2n1,n,31,n,n,n
Cn1c(=O)cc(OCCCC(=O)NCCCN2CCN(Cc3ccccc3)CC2)c2ccccc21,n,n,n,n,n
CCCCOC(=O)C1=C(C)NC(=O)NC1c1cccc([N+](=O)[O-])c1 (stereo not given),n,n,n,n,n
Cc1cc(C)c(S(=O)(=O)N/N=C/c2ccc3c(c2)OCO3)c(C)c1,n,74,n,n,n
Brc1ccccc1OCCCN1CCCCCC1,n,46,n,n,n
Cc1cnc(C(=O)OCC(=O)NCc2ccccc2)cn1,n,n,n,n,n
COC(=O)CNC(=O)Nc1cc(C(=O)NCc2ccc(C)cc2)ccc1N1CCCC1,x,x,n,x,x
COC(C[C@H]1O[C@@H]1[C@@H](O)[C@H](C)OCc1ccccc1)OC,n,36,n,n,n
O=C1C(=O)c2c(ccc3ccccc23)-c2ccccc21,x,x,x,58.8,u
O=C(CC1N=C2c3ccccc3N=C(SCC(=O)Nc3ccccc3F)N2C1=O)NCc1ccc2c(c1)OCO2 (stereo not given),n,x,n,x,x
CCc1ccccc1NS(=O)(=O)c1ccc2c(c1)CCCN2C(=O)C1CCC1,n,x,n,x,x
COC(=O)c1[nH]c2cccc(OC)c2c1NC(=O)CCN1CCN(c2ccccc2F)CC1,44,74,n,x,x
COc1ccc(-n2nc(C(=O)N3CCN(c4ccc(F)cc4)CC3)c3ccccc3c2=O)c(OC)c1,n,34.4,n,n,n
COC(=O)CN1C(=O)C(C)(C)Oc2ccc(C(=O)Nc3ccccc3F)cc21,n,n,31,n,n
Cc1cc(C)cc(N(C(=O)c2ccco2)C(C(=O)NC2CCCC2)c2ccncc2)c1 (stereo not given),n,36.6,n,n,n
Cc1ccc(NC(=O)c2noc(C(C)C)c2[N+](=O)[O-])cc1,n,50.8,n,n,n
Cc1c(Cl)cccc1NC(=O)c1ccc2c(c1)nnn2C1CCCC1,n,x,n,x,x
COc1ccc(NC(C)=O)cc1NC(=O)CN1CCN(S(=O)(=O)c2ccc(C(C)C)cc2)CC1,n,38.2,n,n,n
COc1ccc(/C=N/NC(=O)c2nn(-c3ccc(C)c(C)c3)c(=O)c3ccccc23)cc1,n,44.7,n,n,n
COc1ccccc1NC(=O)Cn1c(=O)n(C)c(=O)c2sc3c(c21)COC(C)(C)C3,n,31.9,n,n,n
CCOc1ccc(OCCSc2nc3ccccc3[nH]2)cc1,n,n,32,n,n
O=c1c(Cl)c(O)ccn1C1OC(CO)C(O)C1O (stereo not given),x,x,x,n,n
COc1cccc(-c2ccc3c(c2)O[C@@H](CN(C)Cc2cncnc2)[C@@H](C)CN([C@H](C)CO)S3(=O)=O)c1,x,x,x,n,n
CCOC(=O)N1CCN(S(=O)(=O)c2c(C)cc(C)cc2C)CC1,n,54.0,n,n,n
COc1ccc(C(=O)/C=C/Nc2ccc([N+](=O)[O-])cc2C)cc1OC,n,40,n,n,n
O=C(/C=C/c1ccco1)Nc1cc(Cl)ccc1C(=O)O,n,34,n,n,n
O=C(N/N=C/C(Br)=C/c1ccccc1)c1ccc([N+](=O)[O-])cc1,n,39,n,n,n
Cc1ccc(NC(=O)CC2S/C(=N/N=C/C=C/c3ccccc3)NC2=O)cc1Cl (stereo not given),n,n,n,n,n

# Assay outcomes: PubChem, National Center for Advancing Translational Sciences (NCATS)
